# Measurements as given in PubChem BioAssay (EPA / NIEHS).
# “And” between values parts separate entries of the source, which are not always exact repeats. Equal entries are not always repeated. More than one record can exist for a structure, and the calls need not agree. The source made the active and inactive calls. How the source made its calls: active means hit-call score of the fitted dose curve at least 0.9, where 1 is the maximum; inactive means score below 0.9.
# How the values were obtained:
# [1] = read-out: Interleukin-8 (IL8), CXCL8 (gene 3576); assay: BSK_CASM3C_IL8: BioMAP Diversity Plus: CASM3C Assay for Interleukin-8 (IL8) Biomarker Activity (AID 2283042); conditions: primary human coronary artery smooth muscle cells; actives raise or lower the signal;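 further: IL-8 protein level quantified by ELISA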
# [2] = read-out: Human Leukocyte Antigen - DR isotype (HLADR), HLA-DRA (gene 3122); assay: BSK_CASM3C_HLADR: BioMAP Diversity Plus: CASM3C Assay for Human Leukocyte Antigen - DR isotype (HLADR) Biomarker Activity (AID 2283043); conditions: primary human coronary artery smooth muscle cells; actives raise or lower the signal;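 further: cell-surface HLA-DR protein level quantified by ELISA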
# [3] = read-out: Macrophage colony-stimulating factor (MCSF), CSF1 (gene 1435); assay: BSK_CASM3C_MCSF: BioMAP Diversity Plus: CASM3C Assay for Macrophage colony-stimulating factor (MCSF) Biomarker Activity (AID 2283044); conditions: primary human coronary artery smooth muscle cells; actives raise or lower the signal;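 further: M-CSF protein amount quantified by ELISA after 24 h exposure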
# [4] = read-out: Low-density lipoprotein receptor (LDLR), LDLR (gene 3949); assay: BSK_CASM3C_LDLR: BioMAP Diversity Plus: CASM3C Assay for Low-density lipoprotein receptor (LDLR) Biomarker Activity (AID 2283045); conditions: primary human coronary artery smooth muscle cells; actives raise or lower the signal;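 further: LDLR protein level on the cell surface quantified by ELISA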
# [5] = read-out: Monocyte Chemoattractant Protein-1 (MCP1), CCL2 (gene 6347); assay: BSK_CASM3C_MCP1: BioMAP Diversity Plus: CASM3C Assay for Monocyte Chemoattractant Protein-1 (MCP1) Biomarker Activity (AID 2283046); conditions: primary human coronary artery smooth muscle cells; actives raise or lower the signal;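 further: MCP-1 level quantified by ELISA 24 h after dosing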
# [6] = BSK_CASM3C_Proliferation: Cell Proliferation Assessment in the BioMAP Diversity Plus: CASM3C Assay (AID 2283047); conditions: primary human coronary artery smooth muscle cells;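 further: sulforhodamine B total protein stain as relative cell number at 560 nm; sub-confluent cells exposed 48 h before staining; fitted both ways against DMSO so gain or loss of cell number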
# [7] = read-out: Monokine induced gamma interferon (MIG), CXCL9 (gene 4283); assay: BSK_CASM3C_MIG: BioMAP Diversity Plus: CASM3C Assay for Monokine induced gamma interferon (MIG) Biomarker Activity (AID 2283048); conditions: primary human coronary artery smooth muscle cells; actives raise or lower the signal;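 further: MIG protein level measured by ELISA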
# [8] = read-out: serum amyloid A (SAA), SAA1 (gene 6288); assay: BSK_CASM3C_SAA: BioMAP Diversity Plus: CASM3C Assay for serum amyloid A (SAA) Biomarker Activity (AID 2283049); conditions: primary human coronary artery smooth muscle cells; actives raise or lower the signal;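 further: SAA protein level quantified by ELISA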
# [9] = BSK_CASM3C_SRB: Viability Assessment in the BioMAP Diversity Plus: CASM3C Assay (AID 2283050); conditions: primary human coronary artery smooth muscle cells;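 further: total protein by SRB staining as cytotoxicity measure in parallel cultures; cells exposed to compound for 24 h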
# [10] = read-out: Thrombomodulin, THBD (gene 7056); assay: BSK_CASM3C_Thrombomodulin: BioMAP Diversity Plus: CASM3C Assay for Thrombomodulin Biomarker Activity (AID 2283051); conditions: primary human coronary artery smooth muscle cells; actives raise or lower the signal;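 further: thrombomodulin protein level measured by ELISA 24 h after dosing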
# [11] = read-out: Tissue Factor, F3 (gene 2152); assay: BSK_CASM3C_TissueFactor: BioMAP Diversity Plus: CASM3C Assay for Tissue Factor Biomarker Activity (AID 2283052); conditions: primary human coronary artery smooth muscle cells; actives raise or lower the signal;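 further: cell surface tissue factor protein level read by ELISA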
# [12] = read-out: Interferon-gamma inducible Protein 10 (IP10), CXCL10 (gene 3627); assay: BSK_hDFCGF_IP10: BioMAP Diversity Plus: hDFCGF Assay for Interferon-gamma inducible Protein 10 (IP10) Biomarker Activity (AID 2283053); conditions: primary human foreskin fibroblasts; actives raise or lower the signal
# In short: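 IP-10 levels, quantified by ELISA, are taken from human foreskin fibroblast cultures 24 h after chemical treatment, with DMSO serving as negative control and baseline for bidirectional analysis.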
# [13] = read-out: Urokinase-type plasminogen activator receptor (uPAR), PLAUR (gene 5329); assay: BSK_CASM3C_uPAR: BioMAP Diversity Plus: CASM3C Assay for Urokinase-type plasminogen activator receptor (uPAR) Biomarker Activity (AID 2283054); conditions: primary human coronary artery smooth muscle cells; actives raise or lower the signal;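 further: cell-surface uPAR protein level quantified by ELISA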
# [14] = read-out: Vascular cell adhesion molecule 1 (VCAM1), VCAM1 (gene 7412); assay: BSK_CASM3C_VCAM1: BioMAP Diversity Plus: CASM3C Assay for Vascular cell adhesion molecule 1 (VCAM1) Biomarker Activity (AID 2283055); conditions: primary human coronary artery smooth muscle cells; actives raise or lower the signal;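 further: VCAM-1 protein level quantified by ELISA on the cells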
# [15] = read-out: Collagen III, COL3A1 (gene 1281); assay: BSK_hDFCGF_CollagenIII: BioMAP Diversity Plus: hDFCGF Assay for Collagen III Biomarker Activity (AID 2283056); conditions: primary human foreskin fibroblasts; actives raise or lower the signal
# In short: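 ELISA readout of Collagen III in human dermal (foreskin) fibroblasts, taken 24 h post-treatment. Gain or loss relative to DMSO vehicle fitted in both directions.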
# [16] = read-out: Epidermal growth factor receptor (EGFR), EGFR (gene 1956); assay: BSK_hDFCGF_EGFR: BioMAP Diversity Plus: hDFCGF Assay for Epidermal growth factor receptor (EGFR) Biomarker Activity (AID 2283057); conditions: primary human foreskin fibroblasts; actives raise or lower the signal
# In short: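 Measured by ELISA: EGFR levels on primary human foreskin fibroblasts 24 h after chemical treatment, analysed relative to DMSO with bidirectional fitting.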
# [17] = read-out: Interleukin-8 (IL8), CXCL8 (gene 3576); assay: BSK_hDFCGF_IL8: BioMAP Diversity Plus: hDFCGF Assay for Interleukin-8 (IL8) Biomarker Activity (AID 2283058); conditions: primary human foreskin fibroblasts; actives raise or lower the signal
# In short: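 IL-8 levels read by ELISA at 24 hours after dosing human skin fibroblast cultures. Parallel SRB staining assessed overt cytotoxicity, and gain or loss of signal was fitted against DMSO control.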
# [18] = BSK_hDFCGF_Proliferation: Cell Proliferation Assessment in the BioMAP Diversity Plus: hDFCGF Assay (AID 2283059); conditions: primary human foreskin fibroblasts;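 further: curves fitted for both rise and fall of signal versus DMSO baseline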
# In short: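 Total protein read at 560 nm after 0.1% SRB staining of TCA-fixed human skin fibroblasts, […]. Activity is fitted in both directions relative to DMSO as baseline.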
# [19] = read-out: Macrophage colony-stimulating factor (MCSF), CSF1 (gene 1435); assay: BSK_hDFCGF_MCSF: BioMAP Diversity Plus: hDFCGF Assay for Macrophage colony-stimulating factor (MCSF) Biomarker Activity (AID 2283060); conditions: primary human foreskin fibroblasts; actives raise or lower the signal
# In short: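 M-CSF levels read by ELISA at 24 h post-dosing in human skin fibroblasts. Parallel cultures stained with SRB assessed cytotoxicity at the same time point; response fitted in both directions against the DMSO baseline.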
# [20] = BSK_hDFCGF_SRB: Viability Assessment in the BioMAP Diversity Plus: hDFCGF Assay (AID 2283061); conditions: primary human foreskin fibroblasts;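 further: cells exposed to compound for 24 h before the read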
# In short: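 Viability was read as total protein: after 10% TCA fixation, wells were stained with 0.1% sulforhodamine B and read at 560 nm. Primary human foreskin fibroblasts were dosed for 24 h, with bidirectional fitting versus DMSO.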
structure (smiles),measurement,setting,value
ClC1=C(Cl)C(Cl)(Cl)C(Cl)=C1Cl,AC50,[1],9.09 µM (active)
same,AC50,[2],4.27 µM (active)
same,AC50,[3],6.59 µM (active)
same,AC50,[4],5.87 µM (active)
same,AC50,[5],7.68 µM (active)
same,AC50,[6],2.76 µM (active)
same,AC50,[7],7.3 µM (active)
same,AC50,[8],6.33 µM (active)
same,AC50,[9],7.64 µM (active)
same,outcome,[10],inactive
same,AC50,[11],1.92 µM (active)
same,AC50,[12],9.62 µM (active)
same,AC50,[13],6.99 µM (active)
same,AC50,[14],5.1 µM (active)
same,AC50,[15],14 µM (active)
same,outcome,[16],inactive
same,AC50,[17],17 µM (active)
same,AC50,[18],4.2 µM (active)
same,AC50,[19],9.09 µM (active)
same,AC50,[20],12.8 µM (active)
C[C@@H]1C[C@H]2[C@@H]3CCC4=CC(=O)C=C[C@]4(C)[C@@]3(F)[C@@H](O)C[C@]2(C)[C@@]1(O)C(=O)COP(=O)(O)O,AC50,[1],176 nM (active) and 1.04 µM (active) and 101 nM (active)
same,outcome,[2],inactive
same,AC50,[3],29.4 nM (active) and 113 nM (active) and 217 nM (active)
same,outcome,[4],inactive
same,AC50,[5],141 nM (active) and 1.58 µM (active) and 720 nM (active)
same,AC50,[6],0.163 µM (active)
same,outcome,[6],inactive
same,outcome,[7],inactive
same,AC50,[8],54.4 nM (active) and 105 nM (active) and 155 nM (active)
same,outcome,[9],inactive
same,AC50,[10],29.4 nM (active) and 100 nM (active)
same,outcome,[10],inactive
same,AC50,[11],122 nM (active) and 674 nM (active)
same,outcome,[11],inactive
same,AC50,[12],696 nM (active) and 895 nM (active)
same,outcome,[12],inactive
same,outcome,[13],inactive
same,AC50,[14],0.1 µM (active)
same,outcome,[14],inactive
same,outcome,[15],inactive
same,outcome,[16],inactive
same,outcome,[17],inactive
same,AC50,[18],30.3 µM (active)
same,outcome,[18],inactive
same,AC50,[19],615 nM (active) and 730 nM (active)
same,outcome,[19],inactive
same,AC50,[20],3.28 µM (active)
same,outcome,[20],inactive
CCCCCCCCCCCCCC[N+](C)(C)C,AC50,[1],10.8 µM (active)
same,AC50,[2],5.99 µM (active)
same,AC50,[3],4.57 µM (active)
same,AC50,[4],8.07 µM (active)
same,AC50,[5],5.83 µM (active)
same,AC50,[6],5.31 µM (active)
same,AC50,[7],11.8 µM (active)
same,AC50,[8],2.89 µM (active)
same,AC50,[9],5.35 µM (active)
same,AC50,[10],5.06 µM (active)
same,AC50,[11],5.36 µM (active)
same,AC50,[12],5.92 µM (active)
same,AC50,[13],5.05 µM (active)
same,AC50,[14],9.9 µM (active)
same,AC50,[15],1.59 µM (active)
same,AC50,[16],4.98 µM (active)
same,AC50,[17],14.1 µM (active)
same,AC50,[18],1.05 µM (active)
same,AC50,[19],2.81 µM (active)
same,AC50,[20],5.22 µM (active)
CC[C@H](c1ccc(O)cc1)[C@@H](CC)c1ccc(O)cc1,outcome,[1],inactive
same,outcome,[2],inactive
same,outcome,[3],inactive
same,outcome,[4],inactive
same,outcome,[5],inactive
same,AC50,[6],20 µM (active)
same,outcome,[7],inactive
same,outcome,[8],inactive
same,outcome,[9],inactive
same,outcome,[10],inactive
same,outcome,[11],inactive
same,AC50,[12],24.1 µM (active)
same,outcome,[13],inactive
same,AC50,[14],27.4 µM (active)
same,AC50,[15],15.1 µM (active)
same,outcome,[16],inactive
same,AC50,[17],37.8 µM (active)
same,AC50,[18],18.8 µM (active)
same,AC50,[19],29.7 µM (active)
same,AC50,[20],30.4 µM (active)
c1ccc2c(c1)ccc1ccccc12,outcome,[1],inactive
same,outcome,[2],inactive
same,outcome,[3],inactive
same,outcome,[4],inactive
same,outcome,[5],inactive
same,outcome,[6],inactive
same,outcome,[7],inactive
same,outcome,[8],inactive
same,outcome,[9],inactive
same,outcome,[10],inactive
same,outcome,[11],inactive
same,outcome,[12],inactive
same,outcome,[13],inactive
same,outcome,[14],inactive
same,outcome,[15],inactive
same,outcome,[16],inactive
same,outcome,[17],inactive
same,outcome,[18],inactive
same,outcome,[19],inactive
same,outcome,[20],inactive
